Here are results for nine molecules from PubChem BioAssay (NCI).

The structures appear in SMILES notation. The panel holds about 79,000 compounds, 15% with a hit somewhere; the sample as a whole holds those more often. Unmarked numbers belong to inactive results. Activity calls are given as the source filed them. No stated cut-off is given here; in the data, active means growth inhibition above about 70%; inactive means the rest.

Experiment [1] is described as follows: NCI Yeast Anticancer Drug Screen. Data for the rad50 strain (AID 155).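 Further: 0% = growth of vehicle-only cultures of the same strain.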 Particulars: S. cerevisiae rad50 strain growth inhibition, hits give high values. The method in brief: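 Growth of the mutant yeast was measured after compound exposure and referenced to vehicle-treated cultures.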
Experiment [2] is described as follows: NCI Yeast Anticancer Drug Screen. Data for the mec2-1 strain (AID 157). To be noted: S. cerevisiae mec2-1 strain, hits give high values. The method in brief:
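mec2-1 yeast strain, carrying an alteration in DNA damage repair or cell cycle control, was exposed to compounds; growth inhibition was measured relative to vehicle-treated controls.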

Experiment [3] can be described thus: NCI Yeast Anticancer Drug Screen. Data for the sgs1 mgt1 strain (AID 161).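 Further: 0% = growth of cultures given vehicle only.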 To be noted: S. cerevisiae sgs1 mgt1 strain, hits give high values. Summed up:
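Yeast cells carrying a defined DNA-repair defect were exposed to test compounds. Growth inhibition was measured relative to vehicle-treated controls.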

The nature of experiment [4]: NCI Yeast Anticancer Drug Screen. Data for the cln2 rad14 strain (AID 165).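 Further: 0% = growth equal to vehicle treated cultures.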 Particulars: S. cerevisiae cln2 rad14 strain, hits give high values. The method in brief:
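Yeast carrying cln2 and rad14 alterations (cell cycle control and DNA damage repair) were exposed to compounds. Growth inhibition was measured against vehicle-treated controls.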

The nature of experiment [5]: NCI Yeast Anticancer Drug Screen. Data for the bub3 strain (AID 167). Particulars: S. cerevisiae bub3 mutant strain, hits give high values. The method in brief:
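Whole-cell yeast assay. The mutant strain was incubated with compounds, and growth inhibition was determined by comparison with vehicle-treated cells.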

Experiment [6] in a line: NCI Yeast Anticancer Drug Screen. Data for the mlh1 rad18 strain (AID 175). Particulars: S. cerevisiae mlh1 rad18 strain growth inhibition, hits give high values. The method in brief: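 Growth inhibition of the yeast strain was measured after compound exposure and expressed relative to vehicle-treated controls. The strain carries defined defects in DNA damage repair.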
Where [7] appears, read: at 5.0 µM (retest, dose inferred, filed as 0.5).
Where [8] appears, read: at 50.0 µM (retest, dose inferred, filed as 5.0).

For `CN1CCN(CCSC2Cc3cc(Cl)ccc3Sc3ccccc32)CC1` (configuration not stated), the growth inhibition in experiment [1] (setting [7]) was 29%; in experiment [1] (setting [8]), 29%; in experiment [1] (at 50.0 µM), 93% (active); in experiment [2] (setting [7]), 5%; in experiment [2] (setting [8]), 5%; in experiment [2] (at 50.0 µM), 91.8% (active). The growth inhibition in experiment [3] (setting [7]) is 19%; in experiment [3] (setting [8]), 19%; in experiment [3] (at 50.0 µM), 92% (active); in experiment [4] (setting [7]) it was 1%; in experiment [4] (setting [8]), 1%; in experiment [4] (at 50.0 µM) it was 91.6% (active). Besides, the growth inhibition in experiment [5] (setting [7]) was 16%; in experiment [5] (setting [8]) it was 16%; in experiment [5] (at 50.0 µM) it was 93.8% (active); in experiment [6] (setting [7]) it was 29%; in experiment [6] (setting [8]) it was 29%; in experiment [6] (at 50.0 µM) it was 92.5% (active).

With `O=C(/C(=C\c1ccccc1)c1ccccc1)c1ccc(Br)cc1`, the growth inhibition in experiment [1] (setting [7]) is 7%; in experiment [1] (setting [8]), -9%; in experiment [1] (at 50.0 µM), 10.2%; in experiment [2] (setting [7]) it was 3%; in experiment [2] (setting [8]) it was 4%; in experiment [2] (at 50.0 µM), -16.2%. The growth inhibition in experiment [3] (setting [7]) was 4%; in experiment [3] (setting [8]), 5%; in experiment [3] (at 50.0 µM), 24.6%; in experiment [4] (setting [7]), 0%; in experiment [4] (setting [8]), -8%; in experiment [4] (at 50.0 µM), 47.1%. Further, the growth inhibition in experiment [5] (setting [7]) is 1%; in experiment [5] (setting [8]), 9%; in experiment [5] (at 50.0 µM), 11.8%; in experiment [6] (setting [7]), -8%; in experiment [6] (setting [8]), 2%; in experiment [6] (at 50.0 µM), 17.4%.

Turning to `CCOC(=O)C(NC(C)=O)[CH](c1ccccc1)[Sn]([c]1ccccc1)([c]1ccccc1)[c]1ccccc1` (configuration not stated), the growth inhibition was 3% in experiment [1] (setting [7]); 92% (active) in experiment [1] (setting [8]); 94.4% (active) in experiment [1] (at 50.0 µM); -7% in experiment [2] (setting [7]); 96% (active) in experiment [2] (setting [8]); 97.5% (active) in experiment [2] (at 50.0 µM). Moreover, the growth inhibition in experiment [3] (setting [7]) is -10%; in experiment [3] (setting [8]), 95% (active); in experiment [3] (at 50.0 µM) it was 99.1% (active); in experiment [4] (setting [7]), -19%; in experiment [4] (setting [8]), 92% (active); in experiment [4] (at 50.0 µM), 94% (active). Also, the growth inhibition in experiment [5] (setting [7]) is -13%; in experiment [5] (setting [8]), 96% (active); in experiment [5] (at 50.0 µM) it was 96.2% (active); in experiment [6] (setting [7]), 2%; in experiment [6] (setting [8]), 95% (active); in experiment [6] (at 50.0 µM), 96.7% (active).

For `COc1ccc(C(=O)c2cc(Br)ccc2O)cc1`, the growth inhibition was -3% in experiment [1] (setting [7]); 4% in experiment [1] (setting [8]); 89.3% (active) in experiment [1] (at 50.0 µM); -6% in experiment [2] (setting [7]); 4% in experiment [2] (setting [8]); 71.9% (active) in experiment [2] (at 50.0 µM). Further, the growth inhibition in experiment [3] (setting [7]) is -1%; in experiment [3] (setting [8]), 18%; in experiment [3] (at 50.0 µM), 84% (active); in experiment [4] (setting [7]), -20%; in experiment [4] (setting [8]), -9%; in experiment [4] (at 50.0 µM), 46%. For the same molecule, the growth inhibition in experiment [5] (setting [7]) is 3%; in experiment [5] (setting [8]) it was 11%; in experiment [5] (at 50.0 µM) it was 94.5% (active); in experiment [6] (setting [7]), -1%; in experiment [6] (setting [8]) it was -2%; in experiment [6] (at 50.0 µM) it was 90.1% (active).

Consider `CCOC(=O)C(Br)C(Br)c1cccc(Cl)c1` (configuration not stated), for which the growth inhibition in experiment [1] (setting [7]) was 53%; in experiment [1] (setting [8]), 99% (active); in experiment [1] (at 50.0 µM) it was 99.5% (active); in experiment [2] (setting [7]), 64%; in experiment [2] (setting [8]), 99% (active); in experiment [2] (at 50.0 µM), 99.7% (active). The growth inhibition in experiment [3] (setting [7]) was 84% (active); in experiment [3] (setting [8]), 99% (active); in experiment [3] (at 50.0 µM), 99.8% (active); in experiment [4] (setting [7]) it was 31%; in experiment [4] (setting [8]) it was 99% (active); in experiment [4] (at 50.0 µM) it was 99.4% (active). In addition, the growth inhibition in experiment [5] (setting [7]) was 57%; in experiment [5] (setting [8]), 99% (active); in experiment [5] (at 50.0 µM) it was 99.8% (active); in experiment [6] (setting [7]), 84% (active); in experiment [6] (setting [8]) it was 99% (active); in experiment [6] (at 50.0 µM), 99.5% (active).

For `CC(C(=O)O)C(N)C(=O)O` (configuration not stated), the growth inhibition in experiment [1] (setting [7]) is -1%; in experiment [1] (setting [8]), 4%; in experiment [1] (at 50.0 µM), 99.5% (active); in experiment [2] (setting [7]), -1%; in experiment [2] (setting [8]), -6%; in experiment [2] (at 50.0 µM), 99.6% (active). The growth inhibition in experiment [3] (setting [7]) is -2%; in experiment [3] (setting [8]) it was 2%; in experiment [3] (at 50.0 µM), 99.3% (active); in experiment [4] (setting [7]) it was 6%; in experiment [4] (setting [8]), -6%; in experiment [4] (at 50.0 µM), 99.5% (active). The growth inhibition in experiment [5] (setting [7]) is 4%; in experiment [5] (setting [8]) it was -7%; in experiment [5] (at 50.0 µM) it was 99.6% (active); in experiment [6] (setting [7]), -2%; in experiment [6] (setting [8]) it was 3%; in experiment [6] (at 50.0 µM) it was 99.5% (active).

As to `CCCCC1(CC)COC(c2ccccc2OC)OC1` (configuration not stated), the growth inhibition in experiment [1] (setting [7]) was -6%; in experiment [1] (setting [8]), 88% (active); in experiment [1] (at 50.0 µM), -28.4%; in experiment [2] (setting [7]), -5%; in experiment [2] (setting [8]) it was 88% (active); in experiment [2] (at 50.0 µM) it was 2.45%. In addition, the growth inhibition in experiment [3] (setting [7]) was -1%; in experiment [3] (setting [8]), 81% (active); in experiment [3] (at 50.0 µM), 5.5%; in experiment [4] (setting [7]), -9%; in experiment [4] (setting [8]), 65%; in experiment [4] (at 50.0 µM) it was -9.85%. Also, the growth inhibition in experiment [5] (setting [7]) is 31%; in experiment [5] (setting [8]), 92% (active); in experiment [5] (at 50.0 µM), 76.5% (active); in experiment [6] (setting [7]) it was -2%; in experiment [6] (setting [8]), 87% (active); in experiment [6] (at 50.0 µM) it was -17.2%.

`COC(=O)c1cc2c(oc1=O)-c1ccccc1N(C=O)C2`: the growth inhibition in experiment [1] (setting [7]) is -3%; in experiment [1] (setting [8]), -8%; in experiment [1] (at 50.0 µM) it was 0.3%; in experiment [2] (setting [7]), -9%; in experiment [2] (setting [8]) it was -11%; in experiment [2] (at 50.0 µM), -8.75%. Besides, the growth inhibition was -13% in experiment [3] (setting [7]); -11% in experiment [3] (setting [8]); 11.4% in experiment [3] (at 50.0 µM); -11% in experiment [4] (setting [7]); -9% in experiment [4] (setting [8]); -55.8% in experiment [4] (at 50.0 µM). Also, the growth inhibition was -16% in experiment [5] (setting [7]); -24% in experiment [5] (setting [8]); -35.1% in experiment [5] (at 50.0 µM); 0% in experiment [6] (setting [7]); -21% in experiment [6] (setting [8]); 2.1% in experiment [6] (at 50.0 µM).

Regarding `CC(=O)O/N=C1/CCC2C3CC=C4CC(OC(C)=O)CCC4(C)C3CCC12C` (configuration not stated), the growth inhibition in experiment [1] (setting [7]) was 0%; in experiment [1] (setting [8]) it was 69%; in experiment [1] (at 50.0 µM), 68.8%; in experiment [2] (setting [7]), 16%; in experiment [2] (setting [8]), 93% (active); in experiment [2] (at 50.0 µM), 71.5% (active). In addition, the growth inhibition in experiment [3] (setting [7]) is 8%; in experiment [3] (setting [8]) it was 89% (active); in experiment [3] (at 50.0 µM) it was 89.9% (active); in experiment [4] (setting [7]), -1%; in experiment [4] (setting [8]), 87% (active); in experiment [4] (at 50.0 µM), 85% (active). Moreover, the growth inhibition was -7% in experiment [5] (setting [7]); 74% (active) in experiment [5] (setting [8]); 41.5% in experiment [5] (at 50.0 µM); 34% in experiment [6] (setting [7]); 93% (active) in experiment [6] (setting [8]); 77.1% (active) in experiment [6] (at 50.0 µM).
